ELG1 repair inh: ELG1-dependent DNA repair inhibition; HEK293T ELG1-luciferase reporter, luminescence, 16 h; DNA damage induced by 5-fluorouridine; Potency, µM (series often up to 46.1 µM), for the others: at the top dose activity change, negative = inhibition, actives largely listed as inhibitors; 330,000 tested, 2.3% active; note: % is set by controls: 0 for no effect and ±100 for the full control effect; nearly all actives have a fitted effect of over 55% in size
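Overnight (16 hr) co-exposure of 2,000 cells/well to 5-fluorouridine and compound at 37 °C preceded detection. Luciferase was quantified via ONE-Glo luminescence; loss of signal denotes inhibition.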
Rab9 prom act: activators of Rab9 promoter; Huh7 Rab9 promoter-luciferase reporter, luminescence, 24 h; Potency, µM (highest dose often 9.22 µM), for inactives: at the highest dose activation, negative = inhibition, usual class: activators; 320,000 tested, 2.8% active; AID 485297; note: % of control where 0% means no effect; nearly all actives have a fitted effect of over 60% in size
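Steps: seed 1500 Huh7 Rab9-luc cells per well, rest 2 h at 37 °C; add compound in DMSO; incubate 24 h; add luciferase reagent, 10 min ambient; read luminescence.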
FLuc counter: counter-screen for miR-21 project: firefly luciferase inhibitors or activators; P08659; purified FLuc, Km substrates, luminescence inhibition; Potency, µM (titrated, usually from 57.5 µM), for inactives: at the top dose activity change, negative = inhibition, actives largely listed as inhibitors; 360,000 tested, 6.9% active;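 note: plate controls were vehicle for no effect and reference inhibitor for full effect; nearly all actives have a fitted effect of over 55% in size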
Target sequence (P08659 whole entry, looked up): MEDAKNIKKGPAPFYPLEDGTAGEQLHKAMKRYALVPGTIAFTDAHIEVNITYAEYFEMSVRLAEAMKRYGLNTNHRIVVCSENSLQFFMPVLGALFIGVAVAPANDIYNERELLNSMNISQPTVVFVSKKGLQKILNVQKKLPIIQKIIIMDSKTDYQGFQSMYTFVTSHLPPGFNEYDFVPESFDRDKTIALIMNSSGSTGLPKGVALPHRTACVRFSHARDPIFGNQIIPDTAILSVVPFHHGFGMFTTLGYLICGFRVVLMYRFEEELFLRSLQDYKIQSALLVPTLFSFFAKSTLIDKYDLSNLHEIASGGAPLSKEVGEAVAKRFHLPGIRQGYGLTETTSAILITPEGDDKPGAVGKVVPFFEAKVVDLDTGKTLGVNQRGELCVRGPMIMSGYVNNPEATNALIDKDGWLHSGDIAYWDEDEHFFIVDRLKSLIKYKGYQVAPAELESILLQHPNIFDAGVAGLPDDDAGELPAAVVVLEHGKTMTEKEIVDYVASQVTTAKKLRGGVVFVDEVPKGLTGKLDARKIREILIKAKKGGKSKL
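Purified P. pyralis luciferase, 10 nM final, with Km-level 10 uM D-luciferin and 10 uM ATP in 50 mM Tris acetate pH 7.5, 10 mM Mg acetate, 0.01% Tween-20, 0.05% BSA; 6-point qHTS titration about 60 µM downward; luminescence read.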
ELG1 genotoxic: inducers of genotoxicity in HEK293T ELG1-luciferase cells; AID 504466; 330,000 tested, 1.3% active; HEK293T ELG1-luciferase reporter, luminescence, 16 h; Potency, µM (doses to about 46 µM), for the others: at the top dose activity change, positive = activation, usual class: activators; note: % of control where 0% means no effect; nearly all actives have a fitted effect of over 60% in size
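Cells (2,000/well) expressing the ELG1-luciferase fusion are dosed by pin tool and kept 16 hr at 37 °C, 5% CO2. Signal comes from ONE-Glo luciferase reagent after 30 min at room temperature.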
NPC1 promoter act: activators of NPC1 promoter; 320,000 tested, 2.4% active; Huh7 NPC1 promoter luciferase reporter, 24 h; Potency, µM (titrated, usually from 9.22 µM), for the others: top-dose activation, hits mostly activators; note: % of control where 0% means no effect; nearly all actives have a fitted effect of over 60% in size
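Stable NPC1-promoter luciferase Huh7 line; cpd (DMSO) 24 h, 37 °C, 5% CO2; Amplite luciferase reagent 10 min RT; luminescence readout. qHTS format.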
SMN2 splice up: enhancers of SMN2 splice variant expression. 210,000 tested, 2.8% active. HEK293 SMN2-luciferase splicing reporter, luminescence, 30-36 h. Potency, µM (top dose mostly 46.1 µM), for the others: at the top dose activity change, positive = activation, actives largely listed as activators; note: % of control where 0% means no effect; nearly all actives have a fitted effect of over 55% in size
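qHTS luciferase splicing reporter: luminescence rises when SMN2 exon 7 is included in transfected HEK293 cells. Compound exposure lasted 30-36 h at 37C, with 4.5 mM final sodium butyrate as control, followed by a ONE-Glo read.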
The depositor's hits bear a star; ? = inconclusive; . = not tested or not shown; [ ] = another dose, or the depositor's remark. The list is not random: actives were taken first. Their share in the collection is about 9.2%. Calls come from the whole dose curve; as a rule, active = well fitted curve in the direction sought with a large enough effect; inconclusive = small, poorly fitted or top-dose-only effect, or another doubt; inactive = no such curve, though single readings can be large; an effect the other way counts as inactive or inconclusive. Potency is the fitted concentration of half-maximal effect.

SMILES	ELG1 repair inh	Rab9 prom act	FLuc counter	ELG1 genotoxic	NPC1 promoter act	SMN2 splice up
CCOC(=O)c1ccc(NC(=S)NCCCN2CCOCC2)cc1	-5.1%	-5.5%	-0.7%	-2.8%	2.1%	.
CCN(CC)c1ccc(/C=C/c2cc(-c3ccccc3)c3ccccc3n2)cc1	11.9%	-4.3%	?	-1.5%	-6.7%	.
COc1cc2c(cc1OC)C(C)N(C(=O)c1cccc([N+](=O)[O-])c1)CC2 (centres undefined)	18.3µM*	-3.4%	0.4%	-8.8%	1.2%	?
c1ccc2c(-c3csc(-c4ccncc4)n3)c[nH]c2c1	?	?	7.57µM*	?	1.0%	12.6µM*
COC(=O)c1c(NC(=O)COc2cccc(C(F)(F)F)c2)sc2c1CCCC2	.	.	0.2%	.	.	18.9%
COCCn1c(SCC(=O)c2ccccc2)nc2cc(C(=O)NC3CCCC3)ccc2c1=O	.	.	1.3%	.	.	.
Nc1c(C(=O)O)cnc2c(-c3ccc(Cl)cc3)cnn12	?	1µM*	3.01µM*	?	1.41µM*	11.2µM*
O=C(c1cc(-c2ccccc2)on1)N1CCCC1	?	0.891µM*	9.53µM*	1.64µM*	0.794µM*	11.2µM*
CNC(=O)c1ccc(Nc2nnc(-c3ccc(C)c(S(=O)(=O)NC(C)(C)C)c3)c3ccccc23)cc1	.	.	-5.2%	.	.	4.6%
O=C(/C=C/Nc1ccc(F)cc1)c1ccc(Oc2ncccn2)cc1	?	?	?	0.0%	16.7%	24.4%
Cc1ccc(-c2csc(NC(=O)C3CSC4(C)CCC(=O)N34)n2)cc1 (centres undefined)	?	10.4%	-2.9%	13.8%	-2.0%	.
CC1(OC(=O)c2ccc(Cl)nc2)C(=O)C=c2cc(-c3ccsc3)ncc2=C1OC(=O)C1CCCC1 (centres undefined)	.	.	.	.	.	-0.8%[9.22 µM]
CC(C)(C)OC(=O)NCCC(=O)N/N=C/c1cccc2cccnc12	?	-4.3%	-1.8%	-4.1%	-1.3%	.
CC(OC(=O)CNC(=O)C1CCCCC1)C(=O)NCc1ccccc1 (centres undefined)	10.7%	.	.	0.6%	.	.
O=C(N/N=C/C1CC=CCC1)c1ccc(O)cc1O (centres undefined)	22.5%	3.0%	19µM*	0.3%	-1.3%	3.5%
O=C(NCC1COc2ccccc2O1)c1cc(S(=O)(=O)N2CCOCC2)c(Cl)cc1Cl (centres undefined)	18.3µM*	-6.3%	-1.7%	-8.5%	3.3%	.
COC(=O)c1ccccc1NC(=O)CSc1nnc(-c2ccc(C)cc2)o1	?	?	?	?	?	-50.6%
O=C(CSc1nnc(-c2ccncc2)o1)Nc1cc(Cl)ccc1C(=O)O	-15.1%	.	.	-2.6%	.	.
O=C(NCCCc1ccccc1)c1ccc([N+](=O)[O-])cc1Cl	?	?	8.49µM*	?	?	.
O=C(O)C1CCN(C(=O)CSc2nc3ccccc3s2)CC1	11.6%	-0.3%	?	2.5%	-3.2%	6.3%
C=C(C)C1CC=C(C)/C(=N/NC(=O)c2ccccc2[N+](=O)[O-])C1 (centres undefined)	?	-0.3%	?	-7.4%	-0.9%	-33.4%
S=C(NCCc1ccccc1)Nc1ccc(Br)cn1	-4.0%	0.5%	-16.3%	-1.4%	-0.9%	0.7%
COc1ccccc1NC(=O)CSc1ccc2nnc(CCNC(=O)c3ccccc3)n2n1	-0.5%	2.9%	-2.3%	-4.5%	-0.9%	.
Cc1ccccc1Cn1ccc(NC(=O)c2cc3nc(-c4ccco4)cc(C(F)(F)F)n3n2)n1	9.3%	3.8%	1.5%	2.3%	-2.1%	-16.1%
COCCn1c(-c2ccc(-c3ccc([N+](=O)[O-])cc3Br)o2)nc2c1c(=O)[nH]c(=O)n2CC(C)C	10.3µM*	-5.4%	-5.8%	-11.8%	-11.5%	-12.5%
SMILES	ELG1 repair inh	Rab9 prom act	FLuc counter	ELG1 genotoxic	NPC1 promoter act	SMN2 splice up
CCOC(=O)c1cc2c(=O)n3ccccc3nc2n(C(C)C)c1=NC(=O)c1c(-c2c(F)cccc2Cl)noc1C	5.8µM*	-1.7%	-4.2%	-12.9%	-14.0%	-3.1%
COc1ccc(-c2cc(-c3ccccc3)nc(-c3ccc4c(c3)NC(=O)CO4)c2)cc1	23.1µM*	1.3%	-15.8%	-2.8%	-2.2%	6.7%
ClC(Cl)(Cl)c1nc(N/N=C/c2ccncc2)c2ccccc2n1	12.0%	1.1%	-1.1%	-7.2%	-3.3%	2.2%
CCC(C)c1ccc(NC(=O)COC(=O)CCNC(=O)c2ccco2)cc1 (centres undefined)	?	-3.1%	.	3.3%	-3.1%	.
CN(c1ncc(C(F)(F)F)cc1Cl)N1C(=O)c2cccc([N+](=O)[O-])c2C1=O	11.1%	-3.0%	2.5%	1.6%	-0.9%	6.2%
COc1ccc(CNC(=O)Nc2ccc(C)cc2C)cc1	?	-2.3%	-3.3%	2.8%	5.2%	12.9%
COc1ccc(NC(=O)c2ccc3c(c2)OCO3)cc1[N+](=O)[O-]	?	3.16µM*	?	?	2.82µM*	?
CCOC(CCn1c(SCc2ccc([N+](=O)[O-])cc2)nc2ccccc2c1=O)OCC	14.6µM*	-6.0%	-1.5%	-6.0%	-3.2%	-35.1%
Nc1ccc(-c2ccc3ccccc3n2)cc1	.	1.3µM*	.	.	1.46µM*	3.16µM*
C/C(=N\Nc1nc(C)cc(-c2ccccc2)n1)c1ccc(F)cc1	-5.7%	-1.2%	?	-2.7%	1.4%	.
O=C(Nc1ccccc1F)C(=O)c1cn(CC(=O)N2CCCCC2)c2ccccc12	7.5%	29.6%	5.36µM*	-1.7%	13.5%	?
Cn1cc(C(=O)NC2CCCCC2)c(=O)c2cc(S(=O)(=O)N3CCCC3)ccc21	9.1%	-7.7%	0.1%	1.5%	1.4%	11.2µM*
COc1ccc(/C=N/NC(=O)c2nn(-c3ccccc3)c(=O)c3c(N)scc23)cc1	?	4.2%	9.53µM*	-0.3%	-3.0%	5.0%
